# From PubChem BioAssay AID449762 (Southern Research Specialized Biocontainment Screening …, 2010)
# Screen size: about 330,000 compounds; about 1,900 (0.58%) were called active. Not shown: some 4% with an inconclusive outcome. These entries were drawn from the full list. Measured potencies and affinities stand elsewhere. Values without a mark were called inactive. No stated cut-off is given here; in the data, inconclusive means inhibition above about 70% without an active follow-up result; inactive means below that.
# Experiment: M. tuberculosis growth inhibition, HTS (AID 449762);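 further: bacterial growth assessed after seven days of incubation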
# Details: M. tuberculosis H37Rv growth inhibition, 7H9 media; at 25 µM; hits give high values
row,Compound,inhibition [%]
1,CN(CC(=O)Nc1cccc(F)c1)C(=O)CCN1C(=O)C2CC=CCC2C1=O (stereo not given),-7.97
2,Cc1ccc(C(=O)N2CCC3(CC2)NCCc2[nH]cnc23)cc1,0.45
3,CCOC(=O)c1c(-c2ccccc2)c2cc(OC)ccc2n1CCCN(C)C,47.1
4,Cn1c(=O)c(C(=O)NNC(=O)c2ccccc2Br)c(O)c2ccccc21,45.1
5,Cn1c(=O)c(C(=O)NNC(=O)c2ccccc2Cl)c(O)c2ccccc21,53.6
6,Cc1ccc(C(=O)N/C(=C\c2cccnc2)c2nc3ccccc3[nH]2)cc1,-7.38
7,Cc1ccc(C(=O)N/C(=C\c2cccs2)c2nc3ccccc3[nH]2)cc1,-6.82
8,CC(C)[C@@]1(c2ccc(Cl)cc2)ON(c2ccccc2C(F)(F)F)C1=O,-3.69
9,CCn1c(C)c(C)c2cc(C(=O)NCCCN3CCCC3)ccc21,-0.8
10,O=C(NC(=S)Nc1nc2c(s1)CCCC2)c1ccccc1,2.45
11,O=C(Nc1nc2c(s1)CCCC2)Oc1ccccc1,-2.24
12,O=C(COc1ccc([N+](=O)[O-])cc1)N/N=C/c1cc([N+](=O)[O-])ccc1N1CCOCC1,3.18
13,CCC(C)NC(=O)CNC(=S)N(Cc1ccccc1)Cc1cccnc1 (stereo not given),-7.33
14,Cc1ccc(NCC(O)C(O)C(O)CO)cc1C (stereo not given),-7.11
15,COc1ccc(N(C(=O)/C=C/C(=O)Nc2cc(C)on2)C(C(=O)NC2CCCC2)c2ccccc2C)cc1 (stereo not given),40
16,Cc1cc(NC(=O)CCC(=O)N(c2ccccc2)C(C(=O)NC2CCCC2)c2ccccc2C)no1 (stereo not given),0.1
17,CCCCCn1c(CCC(=O)Oc2ccccc2OC)nc2c1c(=O)[nH]c(=O)n2CCCC,4.88
18,COc1ccccc1CNC(=O)COC(=O)c1ccccc1SCC(=O)N1CCCC1,1.81
19,COc1ccccc1OCC(=O)N(Cc1nnc(-c2ccccc2Cl)o1)C1CC1,0.28
20,COCCN(Cc1ccccc1)P(=O)(O)c1ccccc1OCC(=O)O,-0.51
21,C/C(O)=C/c1nc2ccccc2[nH]c1=O,3.14
22,Cc1ccc2oc(=O)c(/C=C(\O)c3ccccc3)nc2c1,-2.76
23,CC(=O)Nc1ccc(NC(=O)C(C)Oc2ccc(C)nc2[N+](=O)[O-])cc1 (stereo not given),6.29
24,CCN(CCn1cccn1)C(=O)c1cc(COc2cccc3cccnc23)on1,-3.82

row,Compound,inhibition [%]
1,Cc1ccc(C(=O)N2CCN(CCNC(=O)C(=O)NCc3ccc(Cl)cc3)CC2)cc1,4.33
2,CC(C)(C)c1ccc(C(=O)N2CCN(CCNC(=O)C(=O)NCc3ccccc3)CC2)cc1,-0.83
3,O=C(Nc1ccccc1)N(CCCN1CCOCC1)Cc1ccccc1F,-5.07
4,CCOC(=O)N1CCC2(CC1)CC(=O)c1c(ccc3oc(C(=O)O)c(C)c13)O2,-2.67
5,COc1ccc2c(c1)CC(N1CCN(C)CC1)c1cc(OC)ccc1S2 (stereo not given),9.95
6,c1ccc2c(c1)CC(N1CCCCC1)c1ccccc1S2 (stereo not given),0.42
7,O=C(Nc1cc([N+](=O)[O-])ccc1C(=O)NCCN1CCOCC1)c1ccccc1,5.18
8,COCCn1c(SCc2nnc(-c3ccc(OC)c(OC)c3)o2)nnc1-c1ccncc1,5.88
9,Cc1ccc(-c2nnc(NCc3nc4ccccc4[nH]3)c3ccccc23)cc1S(=O)(=O)N(C)C,-2.52
10,Cn1c(-c2sc3cc(C(F)(F)F)cnc3c2-c2ccccn2)n[nH]c1=S,-2.76
11,O=C(OCC(=O)N1CCCC1)c1ccccc1O,3.14
12,O=C(OCC(=O)N1CCCCCC1)c1ccccc1Br,4.05
13,CC1CN(C(=O)COC(=O)c2ccc(F)cc2Cl)CC(C)O1 (stereo not given),6.83
14,CC12CCC(C(=O)NCCCN3CCOCC3)(C(Br)C1=O)C2(C)C (stereo not given),-0.09
15,Cc1cc(Cc2c(O)[nH]c(=S)[nH]c2=O)ccc1OC(C)C,-6.7
16,COC(=O)C1(CC2CC(c3ccccc3)=NO2)CCN(C(=O)OC(C)(C)C)CC1 (stereo not given),3.82
17,Cc1cc(Cl)ccc1OCCCC(N)=O,-4.53
18,Cc1cc(Cl)ccc1OCCCC(=O)NN,13.1
19,CCc1ccc(/C=C2/SC(=S)N(CCC(=O)NCCCN3CCOCC3)C2=O)cc1,-8.2
20,CC(C)(C)C(=O)N1CCN(c2ccc(NC(=O)c3ccco3)cc2)CC1,2.75
21,CN1CCN(c2ccc(NC(=O)c3ccc(-c4cccc([N+](=O)[O-])c4)o3)cc2)CC1,0.14
22,COCCN1CCN(C(=O)c2cc(COc3cc(C)ccc3C)on2)CC1,-2.97
23,Cc1cnc(NC(=O)CC2CCCC2)s1,1.33
24,Cc1cnc(NC(=O)C2CCC(C(C)(C)C)CC2)s1 (stereo not given),-5.46

row,Compound,inhibition [%]
1,Cc1cccc(NC(=O)COC(=O)c2ccc3c(=O)n4c(nc3c2)CCC4)c1,0.33
2,CCNC(=O)NC(=O)C(C)On1nnc2ccc(S(=O)(=O)N(CC)CC)cc21 (stereo not given),-3.62
3,C=CCSc1nc(N)c2c(C)c(C)sc2n1,-14.5
4,O=c1c2c(-c3ccccc3)csc2ncn1/N=C/c1cccc([N+](=O)[O-])c1O,0.37
5,O=c1c2c(-c3ccc(Cl)cc3)csc2ncn1/N=C/c1cccc([N+](=O)[O-])c1O,3.59
6,CCOC(=O)N1CCN(c2c(NCC3CCCO3)c(=O)c2=O)CC1 (stereo not given),2.94
7,COC(=O)c1cccc(NC(=O)CSc2nnc(C)o2)c1,3.7
8,Nc1ccc(CC2SC(=O)NC2=O)cc1 (stereo not given),-2.9
9,CCOc1ccc(CC2S/C(=N/c3ccccn3)NC2=O)cc1 (stereo not given),-1.03
10,CCc1c(C(=O)Nc2ccc(OC)cc2)[nH]c(C)c1C(C)=O,0.65
11,O=S(=O)(Nc1ncccn1)c1ccc(Cl)cc1,-3.71
12,CCCC(=O)Nc1nc2nc(-c3ccccc3)cc(=O)n2[nH]1,-6.79
13,CCC(=O)Nc1nc2nc(-c3ccccc3)cc(=O)n2[nH]1,-4.67
14,Clc1cccc(Cl)c1COc1ccncc1,-7.66
15,O=C(CNC(=O)c1ccccc1Cl)OC1CCOC1=O (stereo not given),0.14
16,CC(=O)c1cccc(NC(=S)NC2CC2)c1,-5.17
17,O=C(Nc1ccc2nsnc2c1)C1CC1,0.63
18,CC(=O)c1cccc(NC(=S)NC2CCCCC2)c1,0.31
19,S=C(Nc1ccc2nsnc2c1)NC1CCCCC1,-5.66
20,CCc1c(C)sc(NC(=O)c2cc(-c3cc(OC)ccc3OC)on2)c1C#N,9.02
21,CCCCCCCCNC(CO)(CO)CO,-13.8
22,O=C(C1=C[C@H](c2ccc(Br)cc2)C[C@H](OCCCCO)O1)N1CCOCC1,8.9
23,CCn1cc(CNC(=O)C2CCC(=O)N(C3CCCCCC3)C2)cn1 (stereo not given),-6.38
24,COC(=O)C1=NNC(C(=O)c2ccco2)C1c1ccccc1 (stereo not given),4.3

row,Compound,inhibition [%]
1,CCOC(=O)c1ccccc1NC(=O)COC(=O)C1CCCC1,27.5
2,CC[C@H](C)[C@@H](CNC)NC[C@@H](Cc1ccc(O)cc1)NCC(C)(C)C,-12.2
3,CC[C@@H](C)[C@H](CN[C@H](CNC)[C@@H](C)O)NCCc1ccc(OC)cc1,0.9
4,CCCCN(CC)C(=O)CSc1nc2ccccc2c(=O)n1CC1COc2ccccc2O1 (stereo not given),15
5,O=C(NCc1cccc(Cl)c1)c1cc(=O)[nH]c2ccccc12,-6.18
6,CCOC(=O)CN(C#N)c1nc(C)cc(C)n1,-0.56
7,COC(=O)CN(C#N)c1nc(OC)nc(N(C)C)n1,9.53
8,O=C(COC(=O)c1ccccc1)Nc1cc(S(=O)(=O)N2CCCCCC2)ccc1Cl,-13
9,CCN1C(=O)[C@@H]2[C@@H](c3ccc(-c4ccc(C(C)=O)cc4)c(OC)c3)N3CCC[C@@]3(C(=O)OC)[C@@H]2C1=O,18.4
10,CC(=O)C[C@H](O)CC(=O)[C@H]1OC(=O)CCCCCCc2ccccc21,4.94
11,CC1(C)CC(=O)C2=C(C1)Nc1ccccc1[S@]2=O,1.12
12,COc1ccc(C2=NCCc3cc(OC)c(OC)cc32)cc1OC,4.26
13,COc1ccc(CC2(CO)CCN(C/C=C/c3ccccc3OC)CC2)cc1,50.6
14,OCC1(Cc2ccccc2Cl)CCN(C/C=C/c2ccccc2)CC1,2.72
15,Cc1ccc(-n2nc(CC#N)c(C#N)c2N)cc1Cl,-3.34
16,O=Nc1c(O)[nH]c2ccc(F)cc12,-7.36
17,Cc1ccc2[nH]c(O)c(N=O)c2c1,-3.5
18,O=C(CSc1cccc[n+]1[O-])Nc1cccc(Oc2ccccc2)c1,2.29
19,O=C(C1CC(=O)N(c2ccc3c(c2)OCCO3)C1)N1CCN(Cc2ccccc2F)CC1 (stereo not given),-2.42
20,COc1cccc2sc3ccc(C#CC4(O)CCCCC4)cc3c(=O)c12,47.6
21,COc1cccc2sc3ccc(C#Cc4ccc(N)cc4)cc3c(=O)c12,39.9
22,COc1ccc(S(=O)(=O)Cc2ccc(C(=O)N3CCN(C4CCCCC4)CC3)o2)cc1,-3.99
23,COc1ccc(NC(=O)c2ccc(CNc3c(NC4CCCCC4)c(=O)c3=O)cc2)c(OC)c1,-5.88
